# In the supplement of paper PMC10933113:
# Where a name gives a salt, the structure may show the parent alone. ± gives the uncertainty stated by the source.
# Test system: THP-1
# Assay: CD86 surface expression induction over DMSO control (% over DMSO); higher = stronger dendritic cell activation
# Conditions: exposure time: 24 h
# Experimental: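 hCLAT-like CD54 and CD86 surface expression on THP1 cells after 24 h exposure at a single concentration (highest non-cytotoxic concentration, or 100-200 µM if not cytotoxic). Flow cytometry (iQue) was run on 5,000 live cells.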
row,Structure (SMILES),CD86 surface expression induction
1,Fc1ccc(Oc2ccnc3cc(Cl)cc(Cl)c23)cc1 [Quinoxyfen] (200 µM),2.53 ± 5
2,COP(=S)(OC)Oc1nc(Cl)c(Cl)cc1Cl [Chlorpyrifos-methyl] (200 µM),17.7 ± 42
3,COc1ccccc1N [2-Methoxyaniline hydrochloride] (100 µM),-19.9 ± 30
4,OC[P+](CO)(CO)CO [Tetrakis(hydroxymethyl)phosphonium SO4] (100 µM),6.79 ± 11
5,"O=C(CCl)CCl [1,3-Dichloropropanone] (200 µM)",16.5 ± 17
6,CCS(=O)(=O)CCSP(=O)(OC)OC [Demeton-S-methylsulphon] (10 µM),-12.6 ± 14
7,CCNc1nc(NC(C)(C)C)nc(SC)n1 [Terbutryn] (100 µM),0.6 ± 2.4
8,"CN(C)c1ccc(N(C)C)cc1 [*N,N,N',N'-Tetramethyl-p-phenylenediamine] (200 µM)",52.4 ± 59
9,"CC(C)(C)C(=O)CCl [1-Chloro-3,3-dimethyl-butan-2-one] (200 µM)",-2.11 ± 2.4
10,CCCOC/C(=N\c1ccc(Cl)cc1C(F)(F)F)n1ccnc1 [Triflumizole] (10 µM),-11.1 ± 7.1
11,CC(C)OC(=S)S [Proxan-sodium] (10 µM),-16.7 ± 6.5
12,C=CC(=O)OCC(COC(=O)C=C)(COC(=O)C=C)COC(=O)C=C [Pentaerythritol tetraacrylate] (10 µM),8.9 ± 7.2
13,Nc1ccc2ccccc2c1 [2-Naphthylamine] (100 µM),68.7 ± 65
14,CCOP(=S)(OCC)Oc1cnc2ccccc2n1 [Quinalphos] (200 µM),-2.83 ± 2.4
15,CCC(C)(c1ccc(O)cc1)c1ccc(O)cc1 [Bisphenol B] (200 µM),4.76 ± 3
16,O=C(O)c1ccc(=O)[nH]c1 [6-Hydroxynicotinic acid] (100 µM),-4.7 ± 6.2
17,O=C(CCl)c1ccccc1 [2-Chloroacetophenone] (100 µM),8.54 ± 19
18,c1ccc2sc(SNC3CCCCC3)nc2c1 [N-Cyclohexyl-2-benzothiazolesulfenamide] (100 µM),8.63 ± 9.4
19,CC(COc1ccc(Oc2ccccc2)cc1)Oc1ccccn1 (centres undefined) [Pyriproxyfen] (200 µM),-0.44 ± 4.1
20,COc1ccc(O)c(C(C)(C)C)c1 [2-tert-Butyl-4-methoxyphenol] (200 µM),-4.34 ± 6.1

row,Structure (SMILES),CD86 surface expression induction
1,"Nc1ccc(N)cc1 [1,4-Benzenediamine] (10 µM)",29
2,CCC(C)(NC(=O)c1cc(Cl)c(C)c(Cl)c1)C(=O)CCl (centres undefined) [Zoxamide] (10 µM),-5.9 ± 2.3
3,"CN(C)c1ccc(N)cc1 [N,N-Dimethyl-p-phenylenediamine] (100 µM)",44.5 ± 46
4,CCOC(=O)CC(SP(=S)(OC)OC)C(=O)OCC (centres undefined) [Malathion] (100 µM),-0.63 ± 4.7
5,"O=[N+]([O-])c1cc([N+](=O)[O-])c2ccccc2c1 [1,3-Dinitronaphthalene] (200 µM)",2.95 ± 4.5
6,COP(=O)(OC)OC(Br)C(Cl)(Cl)Br (centres undefined) [Naled] (100 µM),30.5 ± 5.4
7,Nc1ccc(-c2ccccc2)cc1 [4-Biphenylamine hydrochloride] (100 µM),-3.55 ± 5.8
8,O=C1C(Cl)=C(Cl)C(=O)C(Cl)=C1Cl [Chloranil] (100 µM),16.6 ± 9.4
9,"c1ccc(Nc2ccc(Nc3ccccc3)cc2)cc1 [N,N'-Diphenyl-p-phenylenediamine] (200 µM)",-11.2 ± 8.1
10,CN1C[C@H](C(=O)N[C@]2(C)O[C@@]3(O)[C@@H]4CCCN4C(=O)[C@H](Cc4ccccc4)N3C2=O)C=C2c3cccc4[nH]cc(c34)C[C@H]21 [Ergotamine D-tartrate*] (79 µM),63 ± 77
11,"CCCCNC(=O)OCC#CI [Carbamic acid, butyl-, 3-iodo-2-propynyl ester] (10 µM)",-9.06 ± 2.4
12,COP(=S)(OC)Oc1ccc(SC)c(C)c1 [Fenthion] (100 µM),-4.96 ± 3.4
13,CCC(C)(CC)c1cc(NC(=O)c2c(OC)cccc2OC)on1 [Isoxaben] (200 µM),0.63 ± 1.4
14,c1cc(OCC2CO2)ccc1Cc1ccc(OCC2CO2)cc1 (centres undefined) [Bis[4-(glycidyloxy)phenyl]methane] (100 µM),7.56 ± 6.6
15,Nc1cc(Cl)ccc1O [2-Amino-4-chlorophenol] (200 µM),41.9 ± 31
16,"Nc1ccc(Cl)cc1N [4-Chloro-1,2-diaminobenzene*] (200 µM)",71.3 ± 120
17,CCOCN(C(=O)CCl)c1c(C)cccc1CC [Acetochlor] (10 µM),90 ± 25
18,O=C(N/N=C/c1ccc([N+](=O)[O-])o1)c1cc([N+](=O)[O-])cc([N+](=O)[O-])c1O [Nifursol] (200 µM),8.52 ± 13
19,c1cc(OCC2CO2)cc(OCC2CO2)c1 (centres undefined) [Diglycidyl resorcinol ether (DGRE)] (10 µM),-10.6 ± 5
